Drawing on PubChem BioAssay, this text covers z-score and composite z-score for six molecules.

The nature of experiment [1]: A549 cell viability effects, profiling panel, calcein-AM fluorescence, 48 h, basal (AID 1162). Also: test concentration not given here. The settings on record: higher = more signal.
The nature of experiment [2]: adipocyte viability effects, profiling panel, cell-based, 3T3-L1 adipocytes, calcein-AM fluorescence, 48 h, basal (AID 1163). Also: test concentration not given here. The settings on record: 3T3-L1 adipocytes viability, higher = more signal.
A short description of experiment [3]: HepG2 cell viability effects, profiling panel, calcein-AM fluorescence, 48 h, basal (AID 1164). Also: test concentration not given here. The settings on record: higher = more signal.
The nature of experiment [4]: MM1S cell viability effects, profiling panel, calcein-AM fluorescence, 48 h, basal (AID 1165).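 Also: viability of MM1S multiple myeloma cells under basal unstimulated conditions; test concentration not given here.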 The settings on record: higher = more signal.
Experiment [5] in a line: basal RPMI8226 viability, no added stimulus, profiling panel, cell-based, calcein-AM fluorescence, 48 h, PK04 Diversity Set (AID 1166).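 Also: cells grown under basal conditions without added stimulus; test concentration not given here.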 As to conditions: RPMI8226 myeloma viability, higher = more signal.
Experiment [6] is described as follows: basal HepG2 mitochondrial membrane potential changes, profiling panel, cell-based, JC-1 fluorescence, 24 h, 100 nL compound (AID 1167). Also: test concentration not given here. The settings on record: higher = more signal.
Experiment [7] in a line: basal 3T3-L1 adipocyte mitochondrial potential changes, profiling panel, cell-based, JC-1 fluorescence, 3T3-L1 adipocytes, 24 h, 100 nL compound (AID 1168). Also: test concentration not given here. The settings on record: JC-1 mitochondrial fluorescence, higher = more signal, called active from +8 up or from −8 down.
Experiment [8] is described as follows: basal RPMI8226 mitochondrial membrane potential changes, profiling panel, cell-based, JC-1 fluorescence, 24 h, 100 nL compound (AID 1169). Also: test concentration not given here. The settings on record: RPMI8226 myeloma, JC-1 mitochondrial potential fluorescence, higher = more signal.
A short description of experiment [9]: basal MM1S mitochondrial membrane potential changes, profiling panel, cell-based, JC-1 fluorescence, 24 h, 100 nL compound (AID 1170). Also: test concentration not given here. The settings on record: higher = more signal.
Experiment [10] can be described thus: A549 lung cancer cell viability effects, profiling panel, resazurin fluorescence, 24 h, PK04 Diversity Set (AID 1171). Also: test concentration not given here. The settings on record: higher = more signal, called active from +8 up or from −8 down.
Experiment [11] in a line: HepG2 liver cancer cell viability effects, profiling panel, resazurin fluorescence, 24 h, PK04 Diversity Set (AID 1172). Also: test concentration not given here. The settings on record: higher = more signal.
A short description of experiment [12]: basal S. cerevisiae growth modulation, no modifier, primary screen, OD600, strain BY4716, 24 h, basal condition (AID 1173). As to conditions: OD600, 24 h, higher = more signal, called active from +8 up or from −8 down.
Experiment [13] in a line: MM1S myeloma cell viability, profiling panel, resazurin fluorescence, basal, 24 h, PK04 Diversity Set (AID 1174). Also: test concentration not given here. The settings on record: higher = more signal, called active from +8 up or from −8 down.
Experiment [14] has as its target Dihydroorotate dehydrogenase (quinone), mitochondrial (Plasmodium falciparum (isolate 3D7)) (UniProt Q08210). Briefly: PfDHODH enzyme inhibitors, primary screen, biochemical, C-terminal His tag, absorbance 600 nm (AID 1175).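 Also: recombinant parasite enzyme with a five histidine tag at its C terminus; test concentration not given here.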 The settings on record: DCIP absorbance 600 nm, higher = more signal, called active from +8 up or from −8 down.
Experiment [15] can be described thus: P. aeruginosa biofilm formation inhibitors, primary screen, strain PAO1, LB-PBS medium, absorbance 600 nm (AID 1176). Also: test concentration not given here. The settings on record: P. aeruginosa PAO1 growth/biofilm, A600, 12 h; higher = more signal.
A short description of experiment [16]: S. cerevisiae RM11-1a growth modifiers, primary screen, strain RM11-1a, OD600, basal, 24 h (AID 1177).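 Also: cultures grown under basal conditions with no added stressor; test concentration not given here.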 As to conditions: OD600, 24 h, higher = more signal, called active from +8 up or from −8 down.
Experiment [17] is described as follows: E. coli acrAB mutant growth effects, primary screen, E. coli filamentation inducers, strain DRC39, OD650, 24 h (AID 1178).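 Also: growth measured as culture turbidity by optical density at 650 nm; test concentration not given here.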 As to conditions: higher = more signal, called active from +8 up or from −8 down.
Experiment [18] is described as follows: E. coli acrAB mutant growth effects, primary screen, E. coli filamentation inducers, strain DRC39, OD650, 48 h (AID 1179).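 Also: screen aims at cell division blockers that make cells filament.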 The settings on record: E. coli DRC39 delta-acrAB growth, higher = more signal, called active from +8 up or from −8 down.
A short description of experiment [19]: RPMI8226 myeloma cell viability, profiling panel, resazurin fluorescence, basal, 24 h, PK04 Diversity Set (AID 1180).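 Also: RPMI8826 multiple myeloma cell line at 5000 cells per well; test concentration not given here.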 The settings on record: higher = more signal. Background: Resazurin is reduced to fluorescent resorufin, in cell work by metabolically active cells.
Experiment [20] concerns the target E3 ubiquitin-protein ligase XIAP (Homo sapiens) (UniProt P98170). Briefly: XIAP binders, primary screen, biophysical, small-molecule microarray, fluorescence 635 nm (AID 1181).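 Also: score merges 667 nm emission and signal to noise over triplicate slides.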 The settings on record: small-molecule microarray binding, higher = more signal.

Several values for one entry are separate records, joined by “and”; a condition that tells them apart may be missing. Identical values can stand only once. Activity calls are given as the source filed them. Unless noted, no rule for the calls is given here.

Chain of Dihydroorotate dehydrogenase (quinone), mitochondrial (Plasmodium falciparum (isolate 3D7)) (Q08210 whole entry, looked up): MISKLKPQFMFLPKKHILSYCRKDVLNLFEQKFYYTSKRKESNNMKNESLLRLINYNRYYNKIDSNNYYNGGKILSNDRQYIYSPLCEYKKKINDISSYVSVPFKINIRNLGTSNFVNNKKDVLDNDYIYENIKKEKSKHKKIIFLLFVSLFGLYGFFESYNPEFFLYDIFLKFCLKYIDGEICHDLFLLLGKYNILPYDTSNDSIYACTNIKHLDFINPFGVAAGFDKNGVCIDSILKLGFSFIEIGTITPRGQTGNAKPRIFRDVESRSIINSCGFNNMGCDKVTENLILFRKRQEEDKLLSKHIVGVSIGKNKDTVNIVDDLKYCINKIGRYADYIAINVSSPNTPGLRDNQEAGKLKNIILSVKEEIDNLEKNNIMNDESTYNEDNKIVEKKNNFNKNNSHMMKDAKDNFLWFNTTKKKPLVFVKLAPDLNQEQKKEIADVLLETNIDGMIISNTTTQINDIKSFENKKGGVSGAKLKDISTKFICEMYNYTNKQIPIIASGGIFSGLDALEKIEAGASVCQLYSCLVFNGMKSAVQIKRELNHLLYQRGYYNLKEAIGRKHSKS
Chain of E3 ubiquitin-protein ligase XIAP (Homo sapiens) (P98170 whole entry, looked up): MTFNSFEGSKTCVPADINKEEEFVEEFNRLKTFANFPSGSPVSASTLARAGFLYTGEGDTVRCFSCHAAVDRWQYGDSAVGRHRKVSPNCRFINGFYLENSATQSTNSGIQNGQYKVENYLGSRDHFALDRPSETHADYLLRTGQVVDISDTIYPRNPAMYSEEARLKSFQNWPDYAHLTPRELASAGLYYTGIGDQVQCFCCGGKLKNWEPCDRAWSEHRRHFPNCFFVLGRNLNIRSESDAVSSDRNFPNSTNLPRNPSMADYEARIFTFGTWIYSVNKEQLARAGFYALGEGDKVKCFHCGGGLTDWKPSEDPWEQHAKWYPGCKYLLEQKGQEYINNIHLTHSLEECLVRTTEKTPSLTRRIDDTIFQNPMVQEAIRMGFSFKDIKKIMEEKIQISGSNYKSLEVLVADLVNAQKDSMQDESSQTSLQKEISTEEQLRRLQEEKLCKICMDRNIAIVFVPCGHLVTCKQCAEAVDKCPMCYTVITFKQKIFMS

With `C=CCN(C(=O)C(c1cccs1)N(C(=O)/C=C\C(=O)O)C(C)(C)CO)c1ccc(OC)cc1` (stereo not given), the z-score in [1] is 3.04 and 1.76; in experiment [2], 1.09 and 0.718; in [3], 0.717 and 1.1; in experiment [4], 1.61 and 1.55; in experiment [5] it was -0.223 and 1.05; in experiment [6] it was 1.16 and 0.287. The z-score is 2.24 (inactive) and 0.954 (inactive) in experiment [7]; -0.567 and 0.754 in [8]; 0.212 and 0.326 in experiment [9]; 0.579 (inactive) and -0.0357 (inactive) in experiment [10]; 0.916 and 0.892 in experiment [11]; -2.66 (inactive) and -1.93 (inactive) in experiment [12]. Also, the z-score was 1.41 (inactive) and 0.788 (inactive) in [13]; 0.659 (inactive) in experiment [15]; -4.37 (inactive) and -2.5 (inactive) in experiment [16]; 1.81 (inactive) and 1.92 (inactive) in [17]; 2.23 (inactive) and 2.15 (inactive) in experiment [18]; 0.402 and 0.207 in experiment [19]. The composite z-score was -1.46 (inactive) and -1.61 (inactive) in experiment [14]; -0.102 and 0.214 in experiment [20].

For the molecule `CCCC[C@@H]1CN2[C@H](c3ccc(Br)cc3)[C@@H](C)CC[C@H]2C(=O)O1`, the z-score is 1.03 and 0.449 in [1]; -1.1 and -0.272 in [2]; 0.155 and 0.493 in experiment [3]; -1.36 and -0.797 in experiment [4]; 0.969 and 0.24 in experiment [5]; 0.134 and -1.42 in experiment [6]. The z-score in [7] was -0.299 (inactive) and -0.848 (inactive); in experiment [8], -0.187 and -0.361; in [9], -1.19 and 1.26; in experiment [10], 0.301 (inactive) and 1.49 (inactive); in [11], 0.0187 and 0.563; in [12], -1.99 (inactive) and -1.8 (inactive). For the same molecule, the z-score in experiment [13] was 0.0474 (inactive) and 0.358 (inactive); in experiment [15], 0.192 (inactive) and -0.172 (inactive); in experiment [16] it was 0.434 (inactive) and -0.478 (inactive); in experiment [17] it was 1.06 (inactive) and 0.354 (inactive); in experiment [18] it was 0.958 (inactive) and 0.41 (inactive); in experiment [19] it was 0.735 and 0.839. Further, the composite z-score in [14] was 0.0663 (inactive) and -0.155 (inactive); in experiment [20], -0.256 and -0.352.

`C=CCN(C(=O)C(c1cccs1)N(C(=O)/C=C\C(=O)O)c1c(Cl)cccc1CO)c1ccc(OC)cc1` (stereo not given): the z-score is 1.15 and 1.21 in experiment [1]; 0.111 and 0.112 in experiment [2]; 0.24 and 0.365 in experiment [3]; 1.51 and -0.996 in experiment [4]; 0.844 and 0.57 in experiment [5]; 0.601 and -1.19 in [6]. Further, the z-score in experiment [7] was 0.418 (inactive) and 0.623 (inactive); in [8], -0.74 and -0.0886; in experiment [9], 1.4 and -0.173; in [10], 0.747 (inactive) and -0.246 (inactive); in experiment [11], 0.154 and -2.56; in experiment [12], -2.07 (inactive) and -1.37 (inactive). Moreover, the z-score in experiment [13] was 1.02 (inactive) and -0.0953 (inactive); in [15], -0.18 (inactive); in experiment [16], -0.736 (inactive) and 0.0288 (inactive); in experiment [17], 0.976 (inactive) and 0.515 (inactive); in experiment [18], 1.11 (inactive) and 0.57 (inactive); in experiment [19], 0.509 and -0.0282. Also, the composite z-score is -5.76 (inactive) and -2.28 (inactive) in [14]; 0.0264 and -0.0795 in experiment [20].

For the molecule `C=CCN(CCCCC)C(=O)C1N(c2c(Cl)cccc2CO)C(=O)C2C(C(=O)O)C3C=CC21O3` (stereo not given), the z-score in experiment [1] was 0.91 and 0.677; in experiment [2] it was 1.58 and 0.498; in [3], -0.841 and -0.469; in [4] it was 1 and 0.892; in experiment [5] it was -1.09; in experiment [6], -0.828 and -1.37. Further, the z-score in experiment [7] is -0.438 (inactive) and -0.55 (inactive); in [8] it was 0.0653 and 0.469; in experiment [9], 0.223 and 1.03; in experiment [10], -1.5 (inactive) and -1.33 (inactive); in [11], -1.63 and -0.873; in experiment [12], 0.0191 (inactive) and -0.402 (inactive). For the same molecule, the z-score is -1.48 (inactive) and -0.932 (inactive) in [13]; -0.441 (inactive) and -0.578 (inactive) in experiment [15]; 0.501 (inactive) and 0.477 (inactive) in experiment [16]; -0.957 (inactive) and -1.11 (inactive) in experiment [17]; -0.992 (inactive) and -1.16 (inactive) in experiment [18]; -1.52 and -1.3 in [19]. For the same molecule, the composite z-score was 0.564 (inactive) and -1.24 (inactive) in experiment [14]; -0.237 and -0.0414 in experiment [20].

Regarding `C[N+](C)(C)CCCCCCNC(=O)[C@H]1C[C@H]2C(=O)N[C@@H](CCCC[N+](C)(C)C)C(=O)N2[C@H]1c1cccc(OCCO)c1`, the z-score is 0.47 and -0.453 in [1]; -0.32 and -0.34 in [2]; 0.427 and -0.245 in experiment [3]; 0.0606 and -0.353 in experiment [4]; 0.366 and 0.635 in experiment [5]; -0.112 and -1.53 in [6]. The z-score in experiment [7] was 0.418 (inactive) and 0.566 (inactive); in experiment [8], -0.192 and 0.231; in experiment [9], -0.644 and -0.272; in experiment [10] it was -0.154 (inactive) and -0.311 (inactive); in experiment [11] it was -0.402 and -0.0872; in [12], -0.255 (inactive) and 0.763 (inactive). Also, the z-score is 0.737 (inactive) and -0.541 (inactive) in [13]; -0.366 (inactive) and 0.146 (inactive) in experiment [15]; 0.297 (inactive) and 1.2 (inactive) in [16]; 1.04 (inactive) and -0.0715 (inactive) in experiment [17]; 1.47 (inactive) and -0.451 (inactive) in experiment [18]; 0.455 and -1.29 in experiment [19]. The composite z-score in [14] is -2.69 (inactive) and -1.29 (inactive); in experiment [20], -0.0553 and -0.0559.

As for `COc1ccc(-c2ccc3c(n2)CCCN3CC(O)CN2CCCc3nc(-c4ccc(Br)cc4)ccc32)cc1` (stereo not given), the z-score is 0.261 and -0.331 in experiment [1]; 0.163 and 0.196 in experiment [2]; -0.0242 and 0.0285 in experiment [3]; -2.63 and -0.767 in experiment [4]; -0.393 and -0.48 in experiment [5]; 0.219 and -1.61 in experiment [6]. For the same molecule, the z-score is -0.136 (inactive) and -0.88 (inactive) in experiment [7]; 0.553 and 0.817 in [8]; 0.0404 and -0.331 in experiment [9]; -0.23 (inactive) and 0.169 (inactive) in experiment [10]; -0.721 and 0.465 in experiment [11]; -4.64 (inactive) and -1.56 (inactive) in experiment [12]. Further, the z-score in [13] was -0.791 (inactive) and -0.334 (inactive); in experiment [15], -0.139 (inactive) and -0.245 (inactive); in experiment [16], 0.665 (inactive) and 0.0647 (inactive); in experiment [17] it was 0.336 (inactive) and 0.725 (inactive); in [18], 0.191 (inactive) and 0.761 (inactive); in [19], -0.286 and -0.439. Further, the composite z-score in experiment [14] is 0.0106 (inactive) and 0.0126 (inactive); in experiment [20], 1.04 and 0.94.
